Our source for the AC50 and outcome values is PubChem BioAssay (EPA / NIEHS).

The source made the active and inactive calls. How the source made its calls: active means hit-call score of the fitted dose curve at least 0.9, where 1 is the maximum; inactive means score below 0.9.

A short description of test [1]: APR_HepG2_CellLoss_72hr: Apredica 72-hour HepG2 Assay for Cell Loss (AID 2282915). The following applies: high-content imaging. A digest of the protocol: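 HepG2 cells exposed 72 h to compound at 0.39–200 uM (10 concentrations, duplicate) in 0.5% DMSO. Fixed with 3.7% formaldehyde and Hoechst 33342-stained. Imaged at 20x; nuclear count gives cell number, fitted bidirectionally versus DMSO.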

The nature of test [2]: APR_HepG2_P-H2AX_72hr: Apredica 72-hour HepG2 Assay for H2AX Phosphorylation (AID 2282916).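 Further: phospho-histone H2A.x immunostain intensity per cell marking DNA damage.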 The following applies: imaging, actives raise or lower the signal. A digest of the protocol: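 HepG2; cpd 0.39–200 uM ×10 conc, duplicates; 0.5% DMSO; 72 hr. Fix 3.7% formaldehyde 30 min RT, 0.5% Triton X-100 10 min. Anti-phospho-H2A.x 1:200 + Hoechst 2 ug/mL, 60 min RT; ArrayScan imaging.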

Test [3] in a line: APR_HepG2_MitoMembPot_72hr: Apredica 72-hour HepG2 Assay for Mitochondrial Membrane Potential (AID 2282917). The following applies: imaging, actives raise or lower the signal. A digest of the protocol:
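HepG2 cells dosed 72 hr with compound at 0.39–200 uM in duplicate, 0.5% v/v DMSO final. Mitochondria stained with 250 nM MitoTracker Red CMXRos for 30 min before formaldehyde fixation, imaged by high-content fluorescence; bidirectional fit versus DMSO.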

The nature of test [4]: APR_HepG2_MitoticArrest_72hr: Apredica 72-hour HepG2 Assay for Mitotic Arrest (AID 2282918). The following applies: high-content imaging, actives raise or lower the signal. A digest of the protocol: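 HepG2 cells treated 72 h at 0.39–200 uM, 0.5% DMSO final; formaldehyde-fixed, stained with Hoechst 33342 and phospho-histone H3 antibody, imaged by high-content fluorescence; bidirectional fit versus DMSO.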

The nature of test [5]: APR_HepG2_MicrotubuleCSK_72hr: Apredica 72-hour HepG2 Assay for Microtubule CSK Stabilty (AID 2282919). The following applies: HepG2 microtubule cytoskeleton, high-content imaging, actives raise or lower the signal. A digest of the protocol: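 HepG2 cells were exposed 72 hr to compound at 0.39–200 uM in duplicate (0.5% DMSO final), then fixed and permeabilized. Alpha-tubulin immunofluorescence was imaged by high-content microscopy, with bidirectional fitting against DMSO and taxol as positive control.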

A short description of test [6]: APR_HepG2_P-H2AX_24hr: Apredica 24-hour HepG2 Assay for H2AX Phosphorylation (AID 2282920). The following applies: high-content imaging, actives raise or lower the signal. A digest of the protocol: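 HepG2 cells dosed 24 h at 0.39–200 uM (10 points, duplicate, 0.5% DMSO final). Formaldehyde-fixed and permeabilized, then immunostained for phospho-H2A.x with Hoechst. Fluorescence quantified by high-content imaging, fitted bidirectionally versus DMSO.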

Test [7] can be described thus: APR_HepG2_StressKinase_72hr: Apredica 72-hour HepG2 Assay for Stress Kinase (AID 2282921). The settings on record: HepG2 stress kinase (phospho-c-Jun) imaging, actives raise or lower the signal. The method in brief:
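Dose 0.39–200 uM (10 pts, duplicate), 0.5% DMSO; 72 h; fix 3.7% formaldehyde 30 min RT; Triton permeabilize; anti-phospho-c-Jun/Cy3 + Hoechst 60 min RT; image 20x; fit gain/loss vs DMSO.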

A short description of test [8]: APR_HepG2_StressKinase_24hr: Apredica 24-hour HepG2 Assay for Stress Kinase (AID 2282922). The settings on record: HepG2 stress kinase (phospho-c-Jun) imaging, actives raise or lower the signal. A digest of the protocol: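 HepG2 cells exposed 24 h to 0.39–200 uM compound in duplicate (0.5% v/v DMSO final). Cells fixed in 3.7% formaldehyde, permeabilized and immunostained for phospho-c-Jun; read by high-content fluorescence imaging, fitted bidirectionally against DMSO.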

Test [9] is described as follows: APR_HepG2_p53Act_72hr: Apredica 72-hour HepG2 Assay for p53 Activation (AID 2282923).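 Further: average cellular p53 protein immunofluorescence intensity in HepG2 cells.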 The following applies: high-content imaging, actives raise or lower the signal. The method in brief:
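10-pt conc. 0.39–200 uM, duplicate, 0.5% DMSO; 72 hr exposure; 3.7% formaldehyde fix, 0.5% Triton perm; sheep anti-p53/Cy5 + Hoechst; ArrayScan 20x, 6 images/well; gain/loss fit vs DMSO.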

Test [10] in a line: APR_HepG2_MitoMass_72hr: Apredica 72-hour HepG2 Assay for Mitochondrial Mass (AID 2282924).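 Further: MitoTracker Red CMXRos stain intensity per cell imaged as mitochondrial mass.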 The following applies: high-content imaging, actives raise or lower the signal. A digest of the protocol:
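HepG2 cells dosed 72 hr at 0.39–200 uM (0.5% DMSO), in duplicate. MitoTracker Red CMXRos 250 nM loaded 30 min before formaldehyde fixation; high-content fluorescence imaging, bidirectional fit versus DMSO.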

Test [11] can be described thus: APR_HepG2_NuclearSize_72hr: Apredica 72-hour HepG2 Assay for Nuclear Size (AID 2282925). The following applies: high-content imaging, actives raise or lower the signal. A digest of the protocol:
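HepG2 cells dosed 72 h at 0.39–200 uM (10 concentrations, duplicate) in 0.5% v/v DMSO final. Fixed, Hoechst 33342-stained nuclei imaged; nuclear diameter measured by automated image analysis. Bidirectional fit versus DMSO.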

A short description of test [12]: ATG_CRE_CIS: Attagene CIS-FACTORIAL HepG2 Assay for human cAMP Responsive Element (CRE) binding protein 3 (AID 2282926). The following applies: HepG2 CRE cis-reporter, Attagene multiplexed mRNA; actives raise or lower the signal. A digest of the protocol: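 HepG2 cells transiently transfected with cis-element-driven multiple reporter transcription units; CRE reporter mRNA measured 24 h after dosing by RT-PCR, 6-FAM labelling, HpaI digestion and capillary electrophoresis. Bidirectional fit versus DMSO baseline.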

Test [13] deals with CCAAT/enhancer-binding protein beta (Homo sapiens) (UniProt P17676). Briefly: ATG_C_EBP_CIS: Attagene CIS-FACTORIAL HepG2 Assay for human CCAAT/Enhancer Binding Protein (C/EBP) beta (AID 2282927). The following applies: HepG2 Attagene cis-factorial transcription factor reporter; actives raise or lower the signal. The method in brief:
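HepG2 transiently transfected with multiplexed reporter units under cis-regulatory promoters reporting endogenous C/EBPb activity. After 24 h exposure, reporter mRNA assayed by RT-PCR, fluorescent labelling, HpaI digestion and capillary electrophoresis; bidirectional fitting versus DMSO.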

A short description of test [14]: ATG_CMV_CIS: Attagene CIS-FACTORIAL HepG2 Assay for human CMV (Internal Marker) (AID 2282928).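 Further: endpoint acts as a background internal control marker rather than a target.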 The following applies: HepG2 CMV promoter reporter, transcription factor profiling; actives raise or lower the signal. The method in brief:
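Cell system: HepG2, transiently transfected multiple reporter units under cis promoters. Exposure: 24 h. Detection: RT-PCR, FAM labeling, HpaI digestion, capillary electrophoresis. Analysis: bidirectional, DMSO baseline.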

Test [15] concerns the target Aryl hydrocarbon receptor (Homo sapiens) (UniProt P35869). Briefly: ATG_Ahr_CIS: Attagene CIS-FACTORIAL HepG2 Assay for human Aryl Hydrocarbon Receptor (Ahr) (AID 2282930). The settings on record: HepG2 AhR cis-factorial reporter transcription; actives raise or lower the signal. A digest of the protocol:
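HepG2 cells transiently transfected with cis-element-driven multiplexed reporter units; endogenous AhR activity read as reporter mRNA 24 h after dosing, via RT-PCR, 6-FAM labelling, HpaI digestion and capillary electrophoresis. Bidirectional fit relative to DMSO.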

Test [16] can be described thus: ATG_AP_1_CIS: Attagene CIS-FACTORIAL HepG2 Assay for human Activator Protein 1 (AP-1) (AID 2282931). The settings on record: HepG2 Attagene cis-factorial AP-1 reporter mRNA; actives raise or lower the signal. The method in brief:
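Endogenous transcription-factor activity in human HepG2 liver cells is read through a cis-promoter reporter transcript, sampled 24 h after dosing. Detection uses RT-PCR with capillary electrophoresis; values come from bidirectional fitting relative to DMSO.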

Test [17] can be described thus: ATG_AP_2_CIS: Attagene CIS-FACTORIAL HepG2 Assay for human Activator Protein 2 (AP-2) (AID 2282932). The settings on record: HepG2 AP-2 cis-reporter, Attagene transcription factor profiling; actives raise or lower the signal. The method in brief:
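HepG2 cells transiently transfected with cis-element reporter units and exposed for 24 h. Reporter mRNA measured by RT-PCR, FAM labelling, HpaI digestion and capillary electrophoresis. Changes in either direction fitted relative to DMSO.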

A short description of test [18]: ATG_BRE_CIS: Attagene CIS-FACTORIAL HepG2 Assay for human Bone Morphogenetic Protein (BMP) Response Element (BRE) (AID 2282933). The settings on record: HepG2 BMP response element reporter, Attagene transcription factor profiling; actives raise or lower the signal. The method in brief:
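Endogenous transcription factor activity read in transiently transfected HepG2 cells after 24 h chemical exposure. Bidirectional curve fitting against DMSO; readout is reporter transcript level by RT-PCR with capillary electrophoresis of labelled products.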

The target of test [19] is Retinoic acid receptor alpha (Homo sapiens) (UniProt P10276). Briefly: ATG_DR5_RAR_CIS: Attagene CIS-FACTORIAL HepG2 Assay for human Retinoic Acid Receptor Alpha (RARE), DR5 submotif (AID 2282934).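 On AC50: reporter responds to endogenous RAR alpha beta and gamma in HepG2 not RARA alone.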 The following applies: HepG2 Attagene cis-factorial RARE DR5 reporter, mRNA; actives raise or lower the signal. A digest of the protocol: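 HepG2 cells transiently transfected with multiplexed reporter units; DR5 cis-element drives reporter through endogenous transcription factors. After 24 h dosing, reporter mRNA quantified by RT-PCR, fluorescent labeling, HpaI digestion and capillary electrophoresis; bidirectional fitting versus DMSO.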
Chain of Retinoic acid receptor alpha (Homo sapiens) (P10276 whole entry, looked up): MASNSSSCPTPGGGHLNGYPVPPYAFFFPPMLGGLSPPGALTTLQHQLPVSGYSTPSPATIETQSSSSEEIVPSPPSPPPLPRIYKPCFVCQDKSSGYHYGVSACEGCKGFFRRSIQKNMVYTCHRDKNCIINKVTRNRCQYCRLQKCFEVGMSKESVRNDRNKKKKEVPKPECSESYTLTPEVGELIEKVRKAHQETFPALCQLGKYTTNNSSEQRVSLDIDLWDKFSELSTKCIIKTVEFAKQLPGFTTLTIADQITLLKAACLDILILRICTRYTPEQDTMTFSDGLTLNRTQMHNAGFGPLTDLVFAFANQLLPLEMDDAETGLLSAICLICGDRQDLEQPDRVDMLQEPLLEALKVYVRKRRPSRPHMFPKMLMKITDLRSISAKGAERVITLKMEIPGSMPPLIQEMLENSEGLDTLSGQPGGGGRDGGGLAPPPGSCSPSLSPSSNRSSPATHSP

Chain of CCAAT/enhancer-binding protein beta (Homo sapiens) (P17676 whole entry, looked up): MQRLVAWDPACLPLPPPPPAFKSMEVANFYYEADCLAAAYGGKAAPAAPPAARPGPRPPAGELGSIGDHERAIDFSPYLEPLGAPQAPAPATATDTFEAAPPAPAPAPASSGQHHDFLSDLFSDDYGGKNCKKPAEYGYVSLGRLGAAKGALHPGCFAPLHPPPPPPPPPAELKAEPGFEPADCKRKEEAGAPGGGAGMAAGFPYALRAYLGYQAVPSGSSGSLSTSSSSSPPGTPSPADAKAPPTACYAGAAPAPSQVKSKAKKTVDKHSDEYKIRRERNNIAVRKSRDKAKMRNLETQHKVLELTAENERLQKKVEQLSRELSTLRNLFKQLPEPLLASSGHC
Chain of Aryl hydrocarbon receptor (Homo sapiens) (P35869 whole entry, looked up): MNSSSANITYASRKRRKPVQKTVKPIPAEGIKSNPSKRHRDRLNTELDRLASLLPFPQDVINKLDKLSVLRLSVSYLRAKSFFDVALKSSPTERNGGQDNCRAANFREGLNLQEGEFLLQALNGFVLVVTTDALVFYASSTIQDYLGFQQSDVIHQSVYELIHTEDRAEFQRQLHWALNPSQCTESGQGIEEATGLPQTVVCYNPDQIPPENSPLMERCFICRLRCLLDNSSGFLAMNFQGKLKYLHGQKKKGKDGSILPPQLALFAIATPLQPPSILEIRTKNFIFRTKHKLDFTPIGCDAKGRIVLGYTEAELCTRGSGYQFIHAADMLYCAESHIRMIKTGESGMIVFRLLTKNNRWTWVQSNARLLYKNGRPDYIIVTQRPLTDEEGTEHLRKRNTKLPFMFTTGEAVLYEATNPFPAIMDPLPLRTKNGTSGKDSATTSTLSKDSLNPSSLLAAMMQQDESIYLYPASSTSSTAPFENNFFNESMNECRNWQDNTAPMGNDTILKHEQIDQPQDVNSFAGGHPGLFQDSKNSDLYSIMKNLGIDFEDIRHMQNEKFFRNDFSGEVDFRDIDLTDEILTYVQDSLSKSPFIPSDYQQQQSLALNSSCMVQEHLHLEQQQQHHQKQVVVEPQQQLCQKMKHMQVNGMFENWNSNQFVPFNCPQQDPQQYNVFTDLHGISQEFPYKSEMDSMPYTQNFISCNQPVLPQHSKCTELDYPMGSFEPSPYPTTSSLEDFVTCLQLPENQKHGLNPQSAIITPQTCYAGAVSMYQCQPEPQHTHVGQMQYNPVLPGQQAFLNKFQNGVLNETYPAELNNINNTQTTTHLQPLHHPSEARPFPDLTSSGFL

With `C=CCOC(=O)C(C)(C)OC(=O)c1cc(-n2c(=O)cc(C(F)(F)F)n(C)c2=O)ccc1Cl`, the half-maximal activity concentration (AC50) in [1] was 97.7 µM (active); in test [3], 65.2 µM (active); in [4], 90.1 µM (active); in [5], 100 µM (active); in test [12] it was 13.3 µM (active). Besides, the call in test [2], in [6], in test [7], in test [8], in test [9] and in test [10] was inactive. Further, the outcome in [11], in test [13], in [14], in [15], in test [16] and in test [17] was inactive. For the same molecule, the call in test [18] was inactive.
For `CC(C)(C)C(=O)C(Oc1ccc(Cl)cc1)n1cncn1` (centres undefined), the AC50 in [1] was 78.6 µM (active); in [12], 41.9 µM (active); in test [13], 50 µM (active); in test [15], 34.7 µM (active); in test [18] it was 50 µM (active); in test [19], 12.8 µM (active). Besides, the result in test [2], in [3], in test [4], in test [5], in [6] and in test [7] was inactive. The molecule was classed as inactive in test [8], in test [9], in test [10], in test [11], in test [14] and in test [17].
With `CS(=O)(=O)c1ccc(C(=O)C2C(=O)CCCC2=O)c([N+](=O)[O-])c1`, the result in [1], in test [2], in test [3], in test [4], in test [5] and in test [6] was inactive. The molecule was classed as inactive in [7], in [8], in test [9], in test [10], in test [11] and in test [12]. Besides, the outcome in [13], in test [14], in test [15], in [17] and in [18] was inactive.
Take `CC(C)=CC1C(C(=O)OCc2coc(Cc3ccccc3)c2)C1(C)C` (centres undefined): the AC50 in test [1] is 40.1 µM (active); in [3], 159 µM (active); in test [5], 74.2 µM (active); in test [12], 13.2 µM (active); in [16] it was 14.3 µM (active); in test [18], 15.5 µM (active). In addition, the AC50 in test [19] was 8.01 µM (active). Further, the outcome in test [2], in test [4], in test [6], in [7], in test [8] and in [10] was inactive. Also, the molecule was called inactive in test [11], in [13], in test [14], in test [15] and in test [17].
Take `CCCCOCN(C(=O)CCl)c1c(CC)cccc1CC`: the AC50 in test [1] was 30.6 µM (active); in test [2], 113 µM (active); in test [3], 33.2 µM (active); in test [4] it was 181 µM (active); in test [5] it was 10.6 µM (active); in test [7] it was 13.2 µM (active). Besides, the AC50 was 0.654 µM (active) in [12] and 0.647 µM (active) in test [13]. Besides, the result in test [6], in test [8], in test [9], in test [10], in test [11] and in [14] was inactive. Further, the molecule was called inactive in [15], in test [17] and in test [18].
Consider `CCOc1nc(C(Cl)(Cl)Cl)ns1`, for which the call in [1], in [2], in [3], in test [4], in test [5] and in test [6] was inactive. Moreover, the result in test [7], in test [8], in [9], in test [10], in test [11] and in [13] was inactive. Also, the molecule was called inactive in test [14], in test [15], in test [17] and in test [19]. The AC50 was 20.8 µM (active) in [12] and 24.6 µM (active) in test [18].
As for `CNC(=O)Oc1cccc2ccccc12`, the AC50 in test [1] was 102 µM (active); in [2], 97.3 µM (active); in test [3] it was 76.9 µM (active); in test [6], 102 µM (active); in test [10] it was 36 µM (active); in test [14], 50 µM (active). Also, the AC50 was 6.71 µM (active) in test [15] and 23.6 µM (active) in test [18]. In addition, the result in test [4], in test [5], in test [7], in [8], in test [9] and in [11] was inactive. The result in test [12], in [13], in test [17] and in [19] was inactive.

As a reminder, the AC50 is the concentration at which the activity in the assay is half-maximal.
